# From PubChem BioAssay (EPA / NIEHS)
# Calls of active or inactive are those of the source. The calls were made as follows: active = hit-call score of the fitted dose curve at least 0.9, where 1 is the maximum; inactive = score below 0.9.
# Biological target: Transcription factor E2F1 (Homo sapiens) (UniProt Q01094)
# Assay: ATG_E2F_CIS: Attagene CIS-FACTORIAL HepG2 Assay for human E2F Transcription Factor 1 (AID 2282935)
# Settings: HepG2 Attagene cis-reporter, E2F reporter RNA transcripts; actives raise or lower the signal
# Protocol: ATG_CIS is a cell-based, multiplexed-readout assay that uses HepG2, a human liver cell line, with measurements taken at 24 hours after chemical dosing in a 24-well plate.ATG_E2F_CIS is one of 52 assay component(s) measured or calculated from the ATG_CIS assay. It is designed to make measurements of mRNA induction, a form of inducible reporter, as detected with fluorescence intensity signals by Reverse transcription polymerase chain reaction (RT-PCR) and Capillary electrophoresis technology.Data from the assay component ATG_E2F_CIS was analyzed into 1 assay endpoint. This assay endpoint, ATG_E2F_CIS, was analyzed with bidirectional fitting relative to DMSO as the negative control and baseline of activity. Using a type of inducible reporter, measures of mRNA for gain or loss-of-signal activity can be used to understand the reporter gene at the transcription factor-level as they relate to the gene E2F1. Furthermore, this assay endpoint can be referred to as a primary readout, because this assay has produced multiple assay endpoints where this one serves a reporter gene function. To generalize the intended target to other relatable targets, this assay endpoint is annotated to the dna binding intended target family, where the subfamily is E2F transcription factor.
# Human liver HepG2 cells are transiently transfected with multiple reporter transcription units (MRTUs) in 6-well plates using FuGene 6 reagent (Roche; 3 ml FuGene/1 mg DNA). The MRTU constructs are regulated by a cis-regulating element (promoter). […] A major difference between the CIS and TRANS system is that in CIS activities of endogenous TFs are measured, whereas the TRANS assay evaluates changes in activities of exogenous, chimeric NR-Gal4 proteins. […] At the end of 24 hour incubation, total RNA was isolated using TriZol reagent (Invitrogen). The isolated RNA is then reverse-transcribed using oligo(dT) primer and Mo-MLV reverse transcriptase (Invitrogen) with DNAse I (Ambion) treatment for 30 min. The one-tenth of the produced cDNA was amplified by PCR using Taq DNA polymerase (Invitrogen) and two reporter sequence-specific primers. The PCR products were fluorescently labeled by primer extension with 6-arboxyfluorescein (6-FAM) 5'-labeled reporter sequence-specific primer (2 min at 95 C, 20 s at 68 C and 10 min at 72 C) and these products were digested with 5U of HpaI (New England Biolabs) for 2h at 37 C. The fragments were purified using Qiaquick PCR columns (Qiagen), analyzed on an ABI 3130xL genetic analyzer (Applied Biosystems) with peak positions identified by using a set of X-rhodamine (ROX)-labeled MapMarker1000 molecular weight standards (BioVentures). The raw capillary electrophoresis data was processed using Attagraph software (Attagene).
# Transcription factor E2F1 (Homo sapiens), sequence (Q01094 whole entry, looked up): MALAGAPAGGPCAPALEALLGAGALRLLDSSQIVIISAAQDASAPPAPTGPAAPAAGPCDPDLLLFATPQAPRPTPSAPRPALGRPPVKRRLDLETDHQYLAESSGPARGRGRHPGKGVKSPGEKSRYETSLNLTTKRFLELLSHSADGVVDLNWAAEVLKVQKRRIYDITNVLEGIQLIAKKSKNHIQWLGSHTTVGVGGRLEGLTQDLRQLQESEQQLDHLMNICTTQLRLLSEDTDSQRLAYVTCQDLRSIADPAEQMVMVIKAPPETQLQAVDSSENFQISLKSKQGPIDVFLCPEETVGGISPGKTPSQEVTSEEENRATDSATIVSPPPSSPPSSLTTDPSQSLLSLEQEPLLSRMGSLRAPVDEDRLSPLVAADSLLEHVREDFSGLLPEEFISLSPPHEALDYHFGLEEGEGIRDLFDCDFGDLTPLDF
Compound,outcome,AC50
C=C(C)[C@@H]1CCC2=CCC[C@@H](C)[C@]2(C)C1,inactive,
[Cl][Nd]([Cl])[Cl],inactive,
CCOC(=O)N1CCC(=C2c3ccc(Cl)cc3CCc3cccnc32)CC1,inactive,
Cc1cnc(NC(=O)C2=C(O)c3ccccc3S(=O)(=O)N2C)s1,inactive,
CC=CC(F)(F)C(F)(F)C(F)(F)F,inactive,
CCc1ccc2c(c1)C(=O)c1ccccc1C2=O,inactive,
CC1(C)[C@H]2CC[C@]1(C)C(=O)C2,inactive,
NC(=O)c1ccccc1O,inactive,
OCCCS,inactive,
c1ccc2c(c1)ccc1ncccc12,inactive,
O=C1OC(=O)c2cc(Oc3ccc4c(c3)C(=O)OC4=O)ccc21,inactive,
CCCCCC(C)O (stereo not given),inactive,
Cc1ccc2oc(=O)ccc2c1,inactive,
COC(=O)c1c(C)cc(O)c(C)c1O,inactive,
O=CC1CC1,inactive,
CC(C)c1ccc(C#N)cc1,inactive,
Cc1cc(C)c(C(=O)O)c(C)c1,inactive,
O=C(c1ccc(O)cc1)c1ccc(O)cc1O,inactive,
CC(C)c1ccc2c(c1)CC[C@H]1[C@](C)(CN)CCC[C@]21C,,6.03 µM (active)
C(=CC=Nc1ccccc1)C=CNc1ccccc1,inactive,

Compound,outcome,AC50
CC1(C)O[C@@H]2C[C@H]3[C@@H]4C[C@H](F)C5=CC(=O)C=C[C@]5(C)[C@@]4(F)[C@@H](O)C[C@]3(C)[C@]2(C(=O)CO)O1,inactive,
CCCCNc1ccc(NCCCC)c2c1C(=O)c1ccccc1C2=O,inactive,
CCN(CCC#N)c1ccc(N=Nc2c(Cl)cc([N+](=O)[O-])cc2Cl)cc1,inactive,
NC(=O)OCC(COC(N)=O)c1ccccc1,inactive,
C=CC=CC=CCCCCC,inactive,
Cc1oncc1C(=O)Nc1ccc(C(F)(F)F)cc1,inactive,
CC(=O)c1ccc2c(c1)CCCC2,inactive,
CC(=O)Nc1ccc2c(c1)Cc1cc(NC(C)=O)ccc1-2,inactive,
Cc1ccc(C2OC[C@@H]3OC(c4ccc(C)cc4)O[C@H]([C@H](O)CO)[C@@H]3O2)cc1 (stereo not given in full),inactive,
CNC(=S)N(C)C,inactive,
CCO[Si](CCCN=C=O)(OCC)OCC,inactive,
C=C[Si](OC(C)=O)(OC(C)=O)OC(C)=O,inactive,
CO[Si](OC)(OC)c1ccccc1,inactive,
O=c1cc(-c2ccccc2)oc2ccccc12,inactive,
Nc1ccc(Oc2ccc(N)c(N)c2)cc1,inactive,
CCCCCCC1(C)CCC(=O)O1 (stereo not given),inactive,
COc1ccc(NC(C)=O)cc1N,inactive,
O=C(/C=C/C=C/c1ccc2c(c1)OCO2)N1CCCCC1,inactive,
CCOC(=O)CC,inactive,
CCC(CC)C(=O)O,inactive,
